Records with an inconclusive call do not appear. Activity calls are given as the source filed them. Unless noted, the call rests on the fitted dose curve; in most records, active means well fitted curve in the direction sought with a large enough effect in the repeat runs; inconclusive means weak or mixed curves; inactive means no such curve, though single readings can be large; an effect the other way counts as inactive or inconclusive.
How the values were obtained:
[1] = qHTS assay to identify small molecule antagonists of the estrogen related receptor (ERR) signaling pathway from Tox21 library - cell viability counter screen (AID 1224834); further: nearly all actives have a fitted effect of over 30% in size
Summary of the method: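 CellTiter-Fluor fluorescence, read after 30 min at 37 C, measures viability of ERR cells. Cells plated at 2,000/well and incubated 6 h before pin-tool compound addition, then exposed 17.5 hours at 37 C.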

[2] = target: Luciferin 4-monooxygenase (Photinus pyralis) (UniProt P08659); assay: qHTS assay to identify small molecule inhibitors of firefly luciferase (AID 1224835); further: nearly all actives have a fitted effect of over 25% in size; further: potency means the concentration at half of the fitted maximal effect
Summary of the method: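 Biochemical qHTS: compounds run as interplate titrations against purified firefly enzyme, with D-luciferin and ATP each at its KM concentration. Light output recorded by CCD imaging.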

[3] = qHTS assay to identify small molecule agonists of the constitutive androstane receptor (CAR) signaling pathway - cell viability counter screen (AID 1224836); further: series mostly up to about 92 µM; nearly all actives have a fitted effect of over 45% in size
Summary of the method: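 HepG2 cells stably carrying hCAR and a CYP2B6-2.2kb reporter; 15-concentration compounds plus PK11195 (final 0.75 uM), 23 hr at 37 C/5% CO2. Viability read by CellTiter-Fluor fluorescence.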

[4] = qHTS assay to identify small molecule antagonists of the constitutive androstane receptor (CAR) signaling pathway - cell viability counter screen (AID 1224837); further: series mostly up to about 92 µM; nearly all actives have a fitted effect of over 45% in size
Summary of the method: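 Cytotoxicity counter-screen: CellTiter-Fluor fluorescence after 23 h compound exposure (15-point qHTS) in double-stable HepG2-CYP2B6-hCAR cells, with 50 nM CITCO added.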

[5] = qHTS assay to identify small molecule antagonists of the estrogen related receptor signaling pathway with the pleiotropic PPARgamma coactivator (PGC) from Tox21 10K library - cell viability counter screen (AID 1224840; active means well fitted cell-killing curve with a large enough effect in the repeat runs, not every such curve was filed as active; further: nearly all actives have a fitted effect of over 40% in size)
Summary of the method: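 Counter-screen for cytotoxicity: after 17.5 h compound exposure at 37 C, CellTiter-Fluor reagent added to PGC/ERR cells for 30 min and fluorescence read. Cells were seeded at 2,000 per well 6 h before dosing.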

[6] = target: Thyrotropin receptor (Homo sapiens) (UniProt P16473); assay: qHTS assay to identify small molecule agonists of the thyroid stimulating hormone receptor (TSHR) signaling pathway (AID 1224843; calls by dose curve; further: nearly all actives have a fitted effect of over 45% in size)
Summary of the method: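 Agonist-mode screen: TSHR HEK293 cells received test chemicals for half an hour at room temperature, then HTRF cAMP detection reagents for one hour prior to fluorescence measurement. Each chemical ran as a 15-concentration series, triplicated.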

[7] = qHTS assay to identify small molecule agonists of the hypoxia (HIF-1) signaling pathway - cell viability counter screen (AID 1224844; calls by dose curve; further: nearly all actives have a fitted effect of over 50% in size)
Summary of the method: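 Cytotoxicity measured by CellTiter-Glo ATP luminescence in the wells also read for beta-lactamase signal. Cells were HRE-bla ME-180 (2,000/well, 0.5% dialyzed FBS), exposed to compounds for 17 h at 37C.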

[8] = qHTS assay to identify small molecule agonists of H2AX (AID 1224845; active means well fitted activation curve with a large enough effect in the signal ratio in the repeat runs, not every such curve was filed as active; the % refers to the signal ratio)
Summary of the method: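 Wild-type CHO-K1 cells, plated overnight, exposed 3hr at 37C to 15 concentrations (0.76% DMSO final). Lysed, then HTRF anti-pH2AX (S139) cryptate and anti-H2AX-d2 antibodies, 24 hr room temperature; 665/620 nm emission read.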

[9] = qHTS assay to identify small molecule agonists of the hypoxia (HIF-1) signaling pathway (AID 1224846; active means well fitted activation curve with a large enough effect in the signal ratio in the repeat runs, not every such curve was filed as active; the % refers to the signal ratio)
Summary of the method: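 Compounds added to ME-180 cells carrying hypoxia-response-element beta-lactamase reporter (0.5% dialyzed FBS, 5 h preplating), 17 h at 37C; agonist activity detected by CCF4-AM B/G FRET read-out.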

[10] = qHTS assay to identify small molecule agonists of H2AX - cell viability counter screen (AID 1224847; calls by dose curve; further: top concentration of the series differs between compounds; nearly all actives have a fitted effect of over 30% in size)
Summary of the method: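 CHO-K1 cells plated overnight at 37C, then exposed 3 h at 37C to compounds at 15 concentrations (0.76% DMSO final). Viability by CellTiter-Glo luminescence after 30 min at room temperature.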

[11] = qHTS RealTime-Glo MT Cell Viability Assay in HEK293 cells - 32 hour (AID 1224868); further: top concentration of the series differs between compounds; nearly all actives have a fitted effect of over 50% in size
Summary of the method: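 Quantitative high-throughput screen of the Tox21 10K library in HEK293: cells and RealTime-Glo reagents plated together, compound added at 5 h, luminescence monitored through 40 h at 37 C.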

[12] = A CellTox Green Cytotoxicity Assay to monitor cytotoxicity in HEK293 cells - 0 hour (AID 1224869); further: nearly all actives have a fitted effect of over 50% in size
Summary of the method: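 Fluorescence from a DNA-binding dye excluded by viable cells was measured repeatedly in the same HEK293 wells (600 cells/well) during continuous compound exposure at 37 C. Each assay gives one read point: 0, 8, 16, 24, 32 or 40 h.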

[13] = qHTS RealTime-Glo MT Cell Viability Assay in HepG2 cells - 40 hour (AID 1224870); further: nearly all actives have a fitted effect of over 50% in size
Summary of the method: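 HepG2 cells (600/well) mixed with RealTime-Glo MT reagent, settled 5 h at 37 C/5% CO2 before compound addition. Nonlytic NanoLuc luminescence from viable-cell prosubstrate reduction read repeatedly during 40 h treatment at 37 C.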

[14] = qHTS RealTime-Glo MT Cell Viability Assay in HepG2 cells - 24 hour (AID 1224867); further: nearly all actives have a fitted effect of over 50% in size
Summary of the method: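 Compound treatment began 5 h after plating HepG2 cells (600/well) with NanoLuc luciferase and prosubstrate. Plates stayed at 37 C for 40 h; luminescence was captured at six time points, 0 h through 40 h.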

[15] = qHTS assay to identify small molecule antagonists of the estrogen related receptor signaling pathway with the pleiotropic PPARgamma coactivator (PGC) from Tox21 10K library (AID 1224841; call rule not given here)
Summary of the method: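 Luminescence (One-Glo, 30 min at room temperature) after 18 h compound treatment at 37 C of PGC/ERR reporter cells plated at 2,000 cells/well and settled 6 h beforehand.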

[16] = qHTS assay to identify small molecule agonists of the estrogen related receptor signaling pathway with the pleiotropic PPARgamma coactivator (PGC) from Tox21 10K library (AID 1224842); further: nearly all actives have a fitted effect of over 15% in size
Summary of the method: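 PGC/ERR reporter cell line, 2,000 cells per well, incubated 6 h at 37 C before 23 nL compound in DMSO was added. After 18 h at 37 C, One-Glo luminescence read following 30 min at room temperature.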

[17] = qHTS assay to identify small molecule antagonists of the estrogen related receptor (ERR) signaling pathway from Tox21 library (AID 1224848); further: nearly all actives have a fitted effect of over 50% in size
Summary of the method: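 Quantitative high-throughput format: ERR reporter cells (2,000/well) pre-incubated 6 h, treated 18 h at 37 C with compounds in DMSO alongside positive and negative controls, then read by ONE-Glo luminescence.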

[18] = qHTS assay to identify small molecule agonists of the estrogen related receptor (ERR) signaling pathway from Tox21 library (AID 1224849; calls by dose curve; further: nearly all actives have a fitted effect of over 15% in size)
Summary of the method: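 Luminescent agonist read-out (One-Glo, 30-minute room-temperature incubation) following 18-hour compound treatment at 37 C of the ERR cell line, which had been plated 6 hours before dosing.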

[19] = target: Nuclear receptor subfamily 1 group I member 3 (Homo sapiens) (UniProt Q14994); assay: qHTS assay to identify small molecule antagonists of the constitutive androstane receptor (CAR) signaling pathway (AID 1224838);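 further: HepG2 cells stably expressing hCAR with CYP2B6 luciferase reporter stimulated by CITCO; nearly all actives have a fitted effect of over 40% in size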
Summary of the method: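 Antagonism measured as luciferase signal (ONE-Glo, 30 min, room temperature) in CAR-stimulated cells: HepG2-CYP2B6-hCAR double-stable line exposed 24 hr at 37 C to compound in a 15-point series plus 50 nM CITCO.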

[20] = target: Nuclear receptor subfamily 1 group I member 3 (Homo sapiens) (UniProt Q14994); assay: qHTS assay to identify small molecule agonists of the constitutive androstane receptor (CAR) signaling pathway (AID 1224839);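 further: HepG2 cells stably carrying human CAR and a CYP2B6 luciferase reporter; series mostly up to about 92 µM; nearly all actives have a fitted effect of over 15% in size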
Summary of the method: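 HepG2 cells stably co-transfected with hCAR and a CYP2B6-2.2kb luciferase reporter; compounds at 15 concentrations with 0.75 uM PK11195 present. After 24 hr at 37 C, luciferase read by ONE-Glo luminescence.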

Measured: Potency

Chain of Thyrotropin receptor (Homo sapiens) (P16473 whole entry, looked up): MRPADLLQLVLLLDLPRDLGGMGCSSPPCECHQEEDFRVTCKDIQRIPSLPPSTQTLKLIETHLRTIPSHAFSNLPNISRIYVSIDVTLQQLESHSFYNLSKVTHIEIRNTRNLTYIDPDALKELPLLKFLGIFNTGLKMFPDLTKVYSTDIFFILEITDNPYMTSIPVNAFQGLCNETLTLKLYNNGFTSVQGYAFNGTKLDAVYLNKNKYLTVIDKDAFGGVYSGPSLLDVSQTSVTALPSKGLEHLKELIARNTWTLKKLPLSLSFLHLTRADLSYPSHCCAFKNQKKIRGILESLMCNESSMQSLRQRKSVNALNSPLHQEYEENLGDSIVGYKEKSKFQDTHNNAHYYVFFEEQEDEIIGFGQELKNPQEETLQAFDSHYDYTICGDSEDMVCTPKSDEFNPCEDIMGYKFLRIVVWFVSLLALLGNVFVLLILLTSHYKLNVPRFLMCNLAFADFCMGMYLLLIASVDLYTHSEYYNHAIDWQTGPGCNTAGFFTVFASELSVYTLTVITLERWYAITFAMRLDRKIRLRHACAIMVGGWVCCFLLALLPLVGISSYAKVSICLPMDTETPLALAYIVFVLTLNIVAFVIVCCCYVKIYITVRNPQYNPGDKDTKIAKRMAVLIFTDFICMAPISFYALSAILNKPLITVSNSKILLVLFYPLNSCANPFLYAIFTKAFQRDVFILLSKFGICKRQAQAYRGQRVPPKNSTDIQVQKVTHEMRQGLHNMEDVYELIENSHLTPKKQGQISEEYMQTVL
Chain of Nuclear receptor subfamily 1 group I member 3 (Homo sapiens) (Q14994 whole entry, looked up): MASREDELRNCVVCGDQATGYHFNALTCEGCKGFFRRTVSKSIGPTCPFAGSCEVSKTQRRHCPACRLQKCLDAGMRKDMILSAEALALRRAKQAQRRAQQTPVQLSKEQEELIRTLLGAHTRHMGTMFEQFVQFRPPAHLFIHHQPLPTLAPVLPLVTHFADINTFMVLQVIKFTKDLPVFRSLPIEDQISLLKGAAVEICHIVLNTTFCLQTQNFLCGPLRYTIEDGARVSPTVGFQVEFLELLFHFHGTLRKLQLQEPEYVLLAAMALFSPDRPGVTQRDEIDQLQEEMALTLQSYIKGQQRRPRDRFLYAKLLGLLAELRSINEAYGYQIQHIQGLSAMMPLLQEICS
Chain of Luciferin 4-monooxygenase (Photinus pyralis) (P08659 whole entry, looked up): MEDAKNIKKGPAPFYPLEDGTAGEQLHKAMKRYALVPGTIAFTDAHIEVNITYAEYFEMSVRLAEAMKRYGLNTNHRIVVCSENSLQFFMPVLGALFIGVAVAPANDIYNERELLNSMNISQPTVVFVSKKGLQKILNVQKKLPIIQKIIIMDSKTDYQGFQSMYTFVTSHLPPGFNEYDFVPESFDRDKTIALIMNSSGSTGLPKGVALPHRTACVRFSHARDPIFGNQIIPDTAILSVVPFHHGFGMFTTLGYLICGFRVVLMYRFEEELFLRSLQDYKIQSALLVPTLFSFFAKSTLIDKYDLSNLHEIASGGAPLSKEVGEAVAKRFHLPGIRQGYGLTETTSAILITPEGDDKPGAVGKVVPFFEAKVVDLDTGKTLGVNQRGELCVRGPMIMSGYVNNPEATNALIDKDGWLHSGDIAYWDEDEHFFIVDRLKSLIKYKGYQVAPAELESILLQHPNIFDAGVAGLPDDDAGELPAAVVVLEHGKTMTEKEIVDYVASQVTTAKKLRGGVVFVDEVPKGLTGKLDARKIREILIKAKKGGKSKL

Cc1ccc(-c2ncc(Cl)cc2-c2ccc(S(C)(=O)=O)cc2)cn1
not listed: [14] | [15] | [16] | [17] | [18] | [19] | [20]
inactive: all other assays above

Cc1ccccc1N=C(N)N=C(N)N
not listed: [5] | [10] | [15] | [16] | [17] | [18] | [19] | [20]
inactive: all other assays above

CC[N+](CC)(CC(=O)Nc1c(C)cccc1C)Cc1ccccc1 (tested in a mixture with another compound)
not listed: [6] | [15] | [16] | [17] | [18] | [19] | [20]
inactive: all other assays above

CCCCCCCCCC[N+](C)(C)[O-]
not listed: [6] | [19] | [20]
inactive: all other assays above

CCOC(=O)C1=NOC(c2ccccc2)(c2ccccc2)C1
active: [2] 71 µM
not listed: [6] | [15] | [16] | [17] | [18] | [19] | [20]
inactive: all other assays above

CC1=CC(=O)[C@H]2C[C@@H]1C2(C)C
not listed: [6] | [15] | [16] | [17] | [18] | [19] | [20]
inactive: all other assays above

NCCCC(N)(C(=O)O)C(F)F (stereo not drawn)
not listed: [9] | [15] | [16] | [17] | [18] | [19] | [20]
inactive: all other assays above

O=S(=O)(O)c1cccc2ccccc12
not listed: [6] | [14] | [19] | [20]
inactive: all other assays above

CCCc1ncc(C[n+]2ccccc2C)c(N)n1
not listed: [6] | [9] | [15] | [16] | [17] | [18] | [19] | [20]
inactive: all other assays above

NC(=O)NC1N=C([O][Al])NC1=O (stereo not drawn)
not listed: [8] | [15] | [16] | [17] | [18] | [19] | [20]
inactive: all other assays above

C=CC(=O)OCCCl
not listed: [6] | [15] | [16] | [17] | [18] | [19] | [20]
inactive: all other assays above

C=CN1CCCCCC1=O
not listed: [12] | [15] | [16] | [17] | [18] | [19] | [20]
inactive: all other assays above

O=CN(CCO)CCO
not listed: [19] | [20]
inactive: all other assays above

c1ccc(Cc2ccccc2)cc1
not listed: [6] | [9] | [15] | [16] | [17] | [18] | [19] | [20]
inactive: all other assays above

CC/C=C\CCOC(C)OCC (stereo not drawn)
not listed: [2] | [9] | [12] | [15] | [16] | [17] | [18]
inactive: all other assays above

O=C1NC(=O)C2CC=CCC12 (stereo not drawn)
not listed: [2] | [9] | [15] | [16]
inactive: all other assays above

Cc1ccnc(NS(=O)(=O)c2ccc(N)cc2)n1
not listed: [3] | [9] | [14] | [19] | [20]
inactive: all other assays above

COc1cc(C(=O)NCc2ccc(OCCN(C)C)cc2)cc(OC)c1OC
not listed: [2] | [9] | [14] | [15] | [16] | [17] | [18]
inactive: all other assays above

CCC(C)(CCCC(C)C)OC(C)=O (stereo not drawn)
not listed: [2] | [15] | [16] | [17] | [18]
inactive: all other assays above

Source: PubChem BioAssay (Tox21)
